Assay outcomes as filed in PubChem BioAssay.
The list is not random: actives were taken first. Their share in the collection is about 6.2%.
MARV entry inh = inhibitors of Marburg virus binding or cell entry; Marburg virus pseudotyped entry inhibition, cell reporter; Potency, µM (series often up to 37.8 µM), without a hit: at the highest dose activity change, negative = inhibition, actives largely listed as inhibitors; actives 1.8% (n = 300,000); AID 540276; calls by dose curve; tested in HEK293 cells; note: potency is the fitted concentration of half-maximal effect
FMDV inh = blocks foot and mouth disease virus; FMDV antiviral cell-based qHTS; actives 1.2% (n = 410,000); AID 1159524; Potency, µM (top dose mostly 57.9 µM), without a hit: at the highest dose activity change, negative = inhibition, hits mostly inhibitors; calls by dose curve; tested in HEK293T cells; note: read-out not given here; potency is the fitted concentration of half-maximal effect; nearly all actives have a fitted effect of over 45% in size
HCMV antiviral = human cytomegalovirus inhibition. HFF cells, HCMV-luciferase reporter, 72 h; hits give low values. actives 4.5% (n = 410,000). activity change, negative = inhibition, % at 57.5 µM; in the data active = activity change below about -60%; inconclusive = no clear call, values can overlap the other calls; inactive = above about -39%
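Cell-based, HFFs, 1000 cells/well, 16 h 37C; cpds in DMSO + HCMV-luc, MOI 1 PFU/cell; 72 h 37C; OneGlo luminescence after 5 min RT; norm. to buffer vs Salinomycin 10uM.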
Lassa entry inh = blocks Lassa virus binding to or entry into cells | Potency, µM (doses to about 37.9 µM), inactives show at the top dose activity change, negative = inhibition, hits mostly inhibitors | AID 540256 | Lassa virus pseudotype entry inhibition, cell reporter | actives 1.2% (n = 300,000); calls by dose curve; tested in HEK293 cells; note: potency is the fitted concentration of half-maximal effect; nearly all actives have a fitted effect of over 50% in size
The depositor's hits bear a star; ? = inconclusive; . = not tested or not shown; + = active, no number; ! = repeats disagree; [ ] = another dose, or the depositor's remark. % is set by controls: 0 for no effect and ±100 for the full control effect.

SMILES	MARV entry inh	FMDV inh	HCMV antiviral	Lassa entry inh
CCCCc1ccc(NC(=O)N2CCN(c3cc(C)nc4ccccc34)CC2)c(C)c1	.	35µM*	.	.
COc1cc(S(=O)(=O)NCc2ccncc2)ccc1Br	?	-23%	-70*	?
Cc1cccc(NC(c2ccc(O)cc2)c2ccc3ccc(C)nc3c2O)n1 (centres undefined)	-2%	-13%	-36	21µM*
c1coc(CNc2c3c(nc4ccccc24)CCC3)c1	?	?	-69*	-2%
COc1cc(CC(=O)N(C)CC(=O)Nc2cc(C)ccc2C)cc(OC)c1OC	3%[46.1 µM]	-8%	6	27%
CCN(CC)S(=O)(=O)c1ccc(N2CCOCC2)c(NC(=O)c2ccc(OC)c([N+](=O)[O-])c2)c1	.	-8%	-35	.
COC(=O)CNC(c1ccccc1)c1cc(Br)ccc1N (centres undefined)	?	-23%	10	5%[46.1 µM]
S=C(Nc1ccc(Cl)cc1)NC1CCCCC1	-29%[46.1 µM]	70%	-30	?
O=C(N/N=C/c1c[nH]c2ccccc12)c1[nH]c2ccc(Br)cc2c1-c1ccccc1	?	?	-86*	?
COc1ccc(-c2csc(C(C)(O)c3cccc(OC)c3)n2)cc1 (centres undefined)	.	?	-65*	.
c1ccc2c(c1)[nH]c1c(N3CCSCC3)ncnc12	-11%	22µM*	-32	6%
Cc1ccc(NC(=O)N2CCN(C)CC2)cc1NC(=O)N1CCN(C)CC1	9%[46.1 µM]	4%	-5	-17%
Cc1cccc(C(=O)OCC(=O)NC(C)CCc2ccccc2)c1 (centres undefined)	18%	-8%	-34	?
CC(NS(=O)(=O)c1cccc(C(=O)NCc2ccncc2)c1)c1ccccc1 (centres undefined)	.	-4%	-100*	.
Cc1ccc(CSc2nc(-c3ccc(C(C)(C)C)cc3)nc3cc(=O)[nH]n23)cc1	.	-13%	-105*	12%[46.1 µM]
O=C(Cn1c(=O)n(-c2cccc(Cl)c2)c(=O)c2sc3ccccc3c21)N1CCCC1	-3%[46.1 µM]	-6%	-81*	-19%[46.1 µM]
CCOc1cc(/C=N/n2cnnc2)ccc1OCC(=O)Nc1ccccc1OC	-2%	-14%	-15	-1%
Clc1cccc(-n2cc(-c3ccccc3)c3c(NC4CCCC4)ncnc32)c1	.	-24%	-24	13%[46.1 µM]
COc1ccc(OC)c(Nc2c3ccccc3nc3ccccc23)c1	6.3µM*	?	-71*	?
CCN(CC)CCNC(=O)c1ccc(NC(=O)c2cccc(S(=O)(=O)N3CCc4ccccc43)c2)cc1	8.9µM*	-9%	?	-4%
CCn1c(=S)[nH]c2scc(-c3cccs3)c2c1=O	-1%[46.1 µM]	14%	-63*	-25%[46.1 µM]
O=C(c1cccs1)N1CCCC1	13%	13%	46	-17%
Cc1ccccc1OCc1n(CC(=O)OC2CC(C)CCC2C(C)C)c2ccccc2[n+]1C (centres undefined)	3.5µM*	?	-96*	?
CCCCOc1ccc(C(=O)Nc2ccc3c(c2)N(C(C)=O)CCC3)cc1	.	3.2µM*	?	6%[46.1 µM]
COc1ccc(C(=O)CC(Nc2ccc([N+](=O)[O-])cc2)c2ccc(Cl)cc2)cc1 (centres undefined)	?	-16%	-88*	?
SMILES	MARV entry inh	FMDV inh	HCMV antiviral	Lassa entry inh
CC(C)CCn1c(NCCc2ccccc2)nc2c1c(=O)n(C)c(=O)n2C	.	20µM*	-24	.
CC(=O)N1CCN(c2ccccc2NC(=O)COc2ccc(Cl)cc2Cl)CC1	?	-12%	3	-11%
Cc1ccc(S(=O)(=O)N(CCc2ccccc2)CC(=O)Nc2ccccc2C)cc1	.	-15%	-20	-10%[46.1 µM]
O=C(NCC1CCCO1)C(=Cc1cccc([N+](=O)[O-])c1)C(=O)NCC1CCCO1 (centres undefined)	12µM*	?	-99*	?
Cc1ccc(-c2nnc(Nc3cccc(O)c3)c3ccccc23)cc1S(=O)(=O)N1CCN(C)CC1	-12%[46.1 µM]	-18%	-30	-10%[46.1 µM]
COc1ccc(C(=O)NC(Nc2ccc(C)cc2)C(Cl)(Cl)Cl)cc1 (centres undefined)	?	?	-72*	-11%
OC(c1ccccc1)C(O)c1ccccc1 (centres undefined)	.	-11%	26	.
CN(Cc1nc2ccccc2c(=O)[nH]1)C(=O)c1cccc(S(=O)(=O)N2CCCCCC2)c1	.	?	49	.
Cc1ccc(NC(=O)c2nn(C34CC5CC(CC(C5)C3)C4)cc2[N+](=O)[O-])cc1	?	57%	-76*	-18%
COC(=O)C1=C(c2c(C)noc2C)C[C@@H]2CC[C@H]1N2C(=O)NC1CC1	.	-7%	-97*	.
COc1ccc(-n2nnnc2C(c2cccc(OC)c2OC)N2CCC(n3c(=O)[nH]c4ccccc43)CC2)cc1 (centres undefined)	.	?	-35	.
C=CCN1C[C@H](C)N(C(c2ccc(C(=O)N(CC)CC)cc2)c2cccc(OC)c2)CC1C (some centres undefined)	.	.	-65*	.
C=CCN(Cc1nc(-c2ccccc2)no1)C(=O)c1ccc2c(c1)OCO2	?	4%	-9	-7%[46.1 µM]
CC(C)(C)c1ccc(CN(Cc2ccccc2)C(c2ccccn2)c2nnnn2C(C)(C)C)cc1 (centres undefined)	?	-22%	-29	5.6µM*
Cc1cc(C)n2nc(C(=O)OCC(=O)NNC(=O)c3ccccc3)nc2n1	.	-12%	-61*	.
CCN(CC)C(=O)CSc1nc2c(sc(=S)n2-c2ccccc2)c(=O)n1-c1ccc(OC)cc1OC	.	-5%	-69*	.
CSc1ccc(C2c3[nH]c4ccccc4c3CCN2C(=O)c2ccnn2C)cc1 (centres undefined)	?	17%	-11	?
O=C(/C=C/c1ccc(Cl)cc1)c1cccnc1	?	-7%	-8	-2%
CN(C)c1nnnn1-c1ccc(Cl)cc1Cl	-8%[46.1 µM]	-15%	-26	-3%
O=C(CCCCCn1c(=S)[nH]c2ccc(N3CCOCC3)cc2c1=O)NCc1cccc(Cl)c1	?	-1%	-71*	-26%
COc1ccc2c(c1)CCc1c(C(=O)Nc3c(C)nn(Cc4ccc(Cl)cc4)c3C)noc1-2	-4%[46.1 µM]	-26%	-79*	-10%[46.1 µM]
Cn1c(=O)c2c(-c3ccccc3)n(-c3cccc(O)c3)cc2n(C)c1=O	.	?	23	.
Cc1cc(C)n2nc(C(=O)N/N=C/c3c4ccccc4cc4ccccc34)nc2n1	?	?	-76*	?
O=C(COc1ccccc1[N+](=O)[O-])Nc1ccc(N2CCN(C(=O)c3cccs3)CC2)cc1	?	13µM*	-33	?
O=C1C=C(Nc2cccc3cccnc23)c2ccccc2C1=O	?	28µM*	-75*	0%[46.1 µM]
SMILES	MARV entry inh	FMDV inh	HCMV antiviral	Lassa entry inh
CCCCCCN1CCN(C2CN(Cc3cn(Cc4cc(C)cc(C)c4)nn3)S(=O)(=O)C2)CC1 (centres undefined)	.	-29%	-8	.
Cc1[nH][nH]c(=O)c1C(c1ccc(-c2ccc(F)cc2)o1)c1c(C)[nH][nH]c1=O	17%[46.1 µM]	-28%	17	-6%[46.1 µM]
N#Cc1c(N)n(C2OC(CO)C(O)C2O)c2ncnc(N)c12 (centres undefined)	0.5µM*	-6%	-99*	1.8µM*
O=C(CSc1ccsc1[N+](=O)[O-])N1CCCCCC1	.	16%	-72*	.
CCOC(=O)C1=C(CC)Nc2ccccc2N=C1NC(=O)CCNC(C)=O	3%	0%	-36	2.8µM*
CC1CCc2nc(NC(=O)c3cc(C(C)(C)C)nn3C)sc2C1 (centres undefined)	.	-11%	23	.
